{
  "source": "PubChem BioAssay AID2284333",
  "about": "(EPA ToxCast)",
  "note": "Results filed as inconclusive are left out. The source made the active and inactive calls. The calls were made as follows: active = hit-call score of the fitted dose curve at least 0.9, where 1 is the maximum; inconclusive = response in the unintended direction; inactive = score below 0.9.",
  "data": [
    {"molecular_target": "rainbow trout Glucocorticoid Receptor (GR), nr3c1 (gene 100136786) (UniProt P49843)", "sequence (P49843 whole entry, looked up)": "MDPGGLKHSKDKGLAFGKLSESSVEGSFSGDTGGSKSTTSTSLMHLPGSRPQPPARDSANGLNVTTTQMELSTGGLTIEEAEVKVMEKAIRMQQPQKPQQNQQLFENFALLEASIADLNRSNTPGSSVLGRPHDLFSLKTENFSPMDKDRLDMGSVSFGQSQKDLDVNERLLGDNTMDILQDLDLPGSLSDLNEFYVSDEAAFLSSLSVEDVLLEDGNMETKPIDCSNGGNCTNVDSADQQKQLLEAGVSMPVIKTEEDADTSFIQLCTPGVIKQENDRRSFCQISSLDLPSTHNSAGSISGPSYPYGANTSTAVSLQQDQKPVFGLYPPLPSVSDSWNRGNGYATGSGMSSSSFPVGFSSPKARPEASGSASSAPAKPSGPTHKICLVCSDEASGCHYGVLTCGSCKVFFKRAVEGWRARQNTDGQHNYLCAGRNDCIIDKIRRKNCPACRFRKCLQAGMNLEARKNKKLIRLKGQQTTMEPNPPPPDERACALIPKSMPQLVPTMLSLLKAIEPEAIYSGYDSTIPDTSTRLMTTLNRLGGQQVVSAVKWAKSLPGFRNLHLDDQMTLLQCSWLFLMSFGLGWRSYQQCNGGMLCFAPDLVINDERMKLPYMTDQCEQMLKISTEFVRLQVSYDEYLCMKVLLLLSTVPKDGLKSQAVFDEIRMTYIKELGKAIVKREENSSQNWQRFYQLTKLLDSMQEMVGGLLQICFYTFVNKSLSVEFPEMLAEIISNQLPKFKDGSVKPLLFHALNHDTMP", "experiment": "ATG_rtGR_EcoTox2: Attagene TRANS-FACTORIAL EcoTox-2 HepG2 Assay for rainbow trout Glucocorticoid Receptor (GR)", "protocol": "ATG_EcoTox2 is a cell-based, multiplexed assay created by modifying the existing Attagene TRANS-FACTORIAL system to include a panel of nuclear receptors from some or all the following species: human (Homo sapiens), african clawed frog (Xenopus laevis), rainbow trout (Oncorhynchus mykiss), japanese medaka (Oryzias latipes), and zebrafish (Danio rerio). The ECOTOX2-FACTORIAL format uses HepG2, a human liver cell line, with measurements taken at 24 hours after chemical dosing in a 24-well plate. ATG_rtGR_EcoTox2 is one of 29 assay components calculated in the ATG_EcoTox2 assay. It is designed to make measurements of mRNA induction, a form of inducible reporter, as detected with fluorescence intensity signals by Reverse transcription polymerase chain reaction (RT-PCR) and Capillary electrophoresis technology.The assay endpoint ATG_rtGR_EcoTox2 was analyzed in the positive analysis fitting direction relative to DMSO as the negative control and baseline of activity. Using a type of inducible reporter, measures of mRNA for gain-of-signal activity can be used to understand the reporter gene at the transcription factor-level as they relate to the gene for glucocorticoid receptor. Furthermore, this assay endpoint can be referred to as a primary readout, because this assay has produced multiple assay endpoints where this one serves a reporter gene function. To generalize the intended target to other relatable targets, this assay endpoint is annotated to the nuclear receptor intended target family, where the subfamily is steroidal.\nHuman liver HepG2 cells are transiently transfected with multiple reporter transcription units (MRTUs) in 6-well plates using FuGene 6 reagent (Roche; 3 ml FuGene/1 mg DNA). The MRTU constructs are regulated by a cis-regulating element (promoter). Each RTU expresses a GAL4-UAS that regulates the transcription of a nearby target reporter gene sequence. A major difference between the CIS and TRANS system is that in CIS activities of endogenous TFs are measured, whereas the TRANS assay evaluates changes in activities of exogenous, chimeric NR-Gal4 proteins. […] At the end of 24 hour incubation, total RNA was isolated using TriZol reagent (Invitrogen). The isolated RNA is then reverse-transcribed using oligo(dT) primer and Mo-MLV reverse transcriptase (Invitrogen) with DNAse I (Ambion) treatment for 30 min. The one-tenth of the produced cDNA was amplified by PCR using Taq DNA polymerase (Invitrogen) and two reporter sequence-specific primers. The PCR products were fluorescently labeled by primer extension with 6-arboxyfluorescein (6-FAM) 5'-labeled reporter sequence-specific primer (2 min at 95 C, 20 s at 68 C and 10 min at 72 C) and these products were digested with 5U of HpaI (New England Biolabs) for 2h at 37 C. The fragments were purified using Qiaquick PCR columns (Qiagen), analyzed on an ABI 3130xL genetic analyzer (Applied Biosystems) with peak positions identified by using a set of X-rhodamine (ROX)-labeled MapMarker1000 molecular weight standards (BioVentures). The raw capillary electrophoresis data was processed using Attagraph software (Attagene).", "values": [
      {"smiles": "Cc1ccc(C)c(OCCCC(C)(C)C(=O)O)c1", "outcome": "inactive"},
      {"smiles": "CC(C)(Oc1ccc(Cl)cc1)C(=O)O", "outcome": "inactive"},
      {"smiles": "CC(c1cc2ccccc2s1)N(O)C(N)=O", "note": "(stereo unspecified)", "outcome": "inactive"},
      {"smiles": "C[C@@H]1C[C@H]2[C@@H]3CCC4=CC(=O)C=C[C@]4(C)[C@@]3(F)[C@@H](O)C[C@]2(C)[C@@]1(O)C(=O)COP(=O)(O)O", "AC50": "20.6 nM (active)"},
      {"smiles": "C=C(c1ccc(C(=O)O)cc1)c1cc2c(cc1C)C(C)(C)CCC2(C)C", "outcome": "inactive"},
      {"smiles": "CC(C)OC(=O)C(C)(C)Oc1ccc(C(=O)c2ccc(Cl)cc2)cc1", "outcome": "inactive"}
    ]}
  ]
}
